According to the supplement of paper PMC10849652:
About 7,900 targets were measured; listed, in parts, are those with a hit and a random draw of the rest. About 0.6% of all pairs of compound and target were hits.

compound: C[C@@H]1COCCN1C2=NC(=NC(=C2)C3(CC3)S(=O)(=O)C)C4=C5C=CNC5=CC=C4; assay: log2 fold change, soluble protein after heating vs DMSO (PISA); higher = thermal stabilisation; K562 cells, 10 uM, 30 min; active = over 0.2 and 3.5 SD of the protein, either way, in both replicates (recomputed)
How it was run: (§1)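 K562 cells at 2×10^6 cells/mL were given 10 μM compound for 30 min. Aliquots then went through 3 min of heating across 48°C-58°C, were pooled, and were extracted in PBS with 0.5% NP-40 at 4°C, and the supernatant after 21,000xg for 90 min was quantified by TMTpro 16plex LC-MS/MS with channel sums equalised. Thermal stability relative to control samples, from duplicates, is given as log2 fold change.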

Sequence of UniProt O15182 (O15182 whole entry, looked up): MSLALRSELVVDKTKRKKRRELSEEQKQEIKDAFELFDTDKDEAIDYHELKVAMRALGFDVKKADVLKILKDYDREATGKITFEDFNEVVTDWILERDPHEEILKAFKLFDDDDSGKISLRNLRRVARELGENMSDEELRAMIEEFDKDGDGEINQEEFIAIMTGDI
Sequence of UniProt P23786 (P23786 whole entry, looked up): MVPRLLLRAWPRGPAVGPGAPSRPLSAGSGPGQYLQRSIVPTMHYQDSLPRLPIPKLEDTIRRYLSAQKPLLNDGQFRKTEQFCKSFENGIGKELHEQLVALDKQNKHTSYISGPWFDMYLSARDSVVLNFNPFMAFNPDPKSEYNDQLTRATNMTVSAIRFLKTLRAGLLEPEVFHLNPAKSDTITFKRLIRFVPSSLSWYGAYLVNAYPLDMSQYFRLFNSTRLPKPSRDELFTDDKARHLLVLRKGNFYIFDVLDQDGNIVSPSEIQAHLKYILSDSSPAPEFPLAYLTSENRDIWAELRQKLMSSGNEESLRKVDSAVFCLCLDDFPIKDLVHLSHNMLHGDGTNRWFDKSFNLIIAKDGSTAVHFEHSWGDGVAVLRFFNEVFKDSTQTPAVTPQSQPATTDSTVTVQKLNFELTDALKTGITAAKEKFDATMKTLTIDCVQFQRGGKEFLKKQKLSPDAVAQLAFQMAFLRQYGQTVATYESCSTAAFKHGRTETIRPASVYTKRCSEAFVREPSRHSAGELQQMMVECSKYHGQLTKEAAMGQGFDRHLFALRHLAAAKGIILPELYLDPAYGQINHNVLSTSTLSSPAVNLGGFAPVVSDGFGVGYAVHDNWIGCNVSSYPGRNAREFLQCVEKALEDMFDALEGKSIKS
Sequence of UniProt P83916 (P83916 whole entry, looked up): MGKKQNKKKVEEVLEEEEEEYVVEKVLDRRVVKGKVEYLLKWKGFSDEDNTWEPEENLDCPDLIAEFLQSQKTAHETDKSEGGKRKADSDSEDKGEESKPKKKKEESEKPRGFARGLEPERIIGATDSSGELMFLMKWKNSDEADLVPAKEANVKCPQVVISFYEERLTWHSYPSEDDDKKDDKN
Sequence of UniProt O15234 (O15234 whole entry, looked up): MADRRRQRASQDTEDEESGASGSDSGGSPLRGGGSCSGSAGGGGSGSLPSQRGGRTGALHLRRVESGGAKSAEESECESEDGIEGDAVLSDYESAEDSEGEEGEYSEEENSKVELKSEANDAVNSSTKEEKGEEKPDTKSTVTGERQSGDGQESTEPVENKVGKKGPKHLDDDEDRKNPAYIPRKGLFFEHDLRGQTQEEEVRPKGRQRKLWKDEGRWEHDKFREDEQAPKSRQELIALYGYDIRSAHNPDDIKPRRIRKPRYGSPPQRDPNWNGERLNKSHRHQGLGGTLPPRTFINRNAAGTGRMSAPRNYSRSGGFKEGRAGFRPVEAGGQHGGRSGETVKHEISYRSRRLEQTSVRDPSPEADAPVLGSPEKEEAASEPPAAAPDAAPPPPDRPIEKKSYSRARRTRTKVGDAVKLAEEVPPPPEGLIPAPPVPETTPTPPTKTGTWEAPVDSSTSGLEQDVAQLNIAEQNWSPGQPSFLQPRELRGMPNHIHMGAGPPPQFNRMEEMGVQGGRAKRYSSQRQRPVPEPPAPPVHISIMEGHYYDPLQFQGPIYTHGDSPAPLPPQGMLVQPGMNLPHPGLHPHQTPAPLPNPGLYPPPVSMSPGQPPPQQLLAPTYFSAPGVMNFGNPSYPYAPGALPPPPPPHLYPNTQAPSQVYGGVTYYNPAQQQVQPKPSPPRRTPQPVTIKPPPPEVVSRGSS
Sequence of UniProt Q9Y6K0 (Q9Y6K0 whole entry, looked up): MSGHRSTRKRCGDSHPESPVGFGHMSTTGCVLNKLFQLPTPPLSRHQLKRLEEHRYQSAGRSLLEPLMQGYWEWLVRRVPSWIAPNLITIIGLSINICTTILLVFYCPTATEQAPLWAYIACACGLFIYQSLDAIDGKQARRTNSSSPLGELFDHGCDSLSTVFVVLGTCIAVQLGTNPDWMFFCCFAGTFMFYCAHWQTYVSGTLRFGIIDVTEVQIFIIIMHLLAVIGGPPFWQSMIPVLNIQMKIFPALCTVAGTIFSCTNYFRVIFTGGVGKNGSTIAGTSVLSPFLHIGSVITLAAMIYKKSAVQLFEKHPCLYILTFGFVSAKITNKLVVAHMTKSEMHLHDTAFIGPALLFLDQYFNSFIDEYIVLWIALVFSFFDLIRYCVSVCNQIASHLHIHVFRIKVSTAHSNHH
Sequence of UniProt Q5VT25 (Q5VT25 whole entry, looked up): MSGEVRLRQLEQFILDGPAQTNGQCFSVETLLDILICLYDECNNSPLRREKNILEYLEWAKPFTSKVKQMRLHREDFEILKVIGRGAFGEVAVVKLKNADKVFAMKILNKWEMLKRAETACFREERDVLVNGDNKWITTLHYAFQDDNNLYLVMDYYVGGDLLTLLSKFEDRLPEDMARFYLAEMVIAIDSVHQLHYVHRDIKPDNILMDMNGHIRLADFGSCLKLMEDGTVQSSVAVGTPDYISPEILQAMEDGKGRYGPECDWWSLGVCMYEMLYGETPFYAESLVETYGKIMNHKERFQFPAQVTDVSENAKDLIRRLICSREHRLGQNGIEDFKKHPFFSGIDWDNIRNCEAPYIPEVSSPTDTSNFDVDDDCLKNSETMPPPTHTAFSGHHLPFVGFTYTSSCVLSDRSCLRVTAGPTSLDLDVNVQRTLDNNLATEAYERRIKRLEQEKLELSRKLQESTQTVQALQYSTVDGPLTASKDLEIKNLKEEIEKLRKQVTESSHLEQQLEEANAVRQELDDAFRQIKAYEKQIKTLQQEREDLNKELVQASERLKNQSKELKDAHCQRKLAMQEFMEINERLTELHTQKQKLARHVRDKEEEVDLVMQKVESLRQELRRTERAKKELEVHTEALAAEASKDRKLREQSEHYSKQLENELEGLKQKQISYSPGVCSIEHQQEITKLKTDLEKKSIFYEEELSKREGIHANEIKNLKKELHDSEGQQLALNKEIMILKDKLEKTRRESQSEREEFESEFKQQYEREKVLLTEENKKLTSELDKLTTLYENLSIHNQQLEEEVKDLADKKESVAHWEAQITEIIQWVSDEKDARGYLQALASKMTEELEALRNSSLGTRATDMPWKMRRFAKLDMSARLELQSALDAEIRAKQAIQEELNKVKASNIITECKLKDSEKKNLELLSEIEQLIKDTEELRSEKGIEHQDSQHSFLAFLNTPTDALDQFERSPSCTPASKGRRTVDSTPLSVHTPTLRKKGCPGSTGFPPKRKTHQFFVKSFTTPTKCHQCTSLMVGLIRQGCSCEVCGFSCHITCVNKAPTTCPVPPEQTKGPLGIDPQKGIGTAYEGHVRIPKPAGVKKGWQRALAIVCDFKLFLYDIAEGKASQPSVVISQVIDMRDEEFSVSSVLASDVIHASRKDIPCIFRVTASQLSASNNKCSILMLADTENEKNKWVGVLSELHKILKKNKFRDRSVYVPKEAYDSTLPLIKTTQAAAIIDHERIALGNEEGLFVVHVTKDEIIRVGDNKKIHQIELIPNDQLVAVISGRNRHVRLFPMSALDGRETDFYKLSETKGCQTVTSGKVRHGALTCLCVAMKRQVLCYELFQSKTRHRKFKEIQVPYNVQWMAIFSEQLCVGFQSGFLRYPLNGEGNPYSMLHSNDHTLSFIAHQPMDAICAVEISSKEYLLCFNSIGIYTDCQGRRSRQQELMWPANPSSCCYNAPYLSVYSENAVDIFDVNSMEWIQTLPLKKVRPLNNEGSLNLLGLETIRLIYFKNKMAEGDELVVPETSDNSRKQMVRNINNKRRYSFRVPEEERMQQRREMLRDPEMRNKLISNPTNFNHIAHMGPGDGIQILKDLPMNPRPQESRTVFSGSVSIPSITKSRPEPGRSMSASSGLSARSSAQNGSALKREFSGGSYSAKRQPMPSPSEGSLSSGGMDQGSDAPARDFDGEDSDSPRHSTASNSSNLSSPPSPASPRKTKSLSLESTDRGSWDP
Sequence of UniProt A6NHX0 (A6NHX0 whole entry, looked up): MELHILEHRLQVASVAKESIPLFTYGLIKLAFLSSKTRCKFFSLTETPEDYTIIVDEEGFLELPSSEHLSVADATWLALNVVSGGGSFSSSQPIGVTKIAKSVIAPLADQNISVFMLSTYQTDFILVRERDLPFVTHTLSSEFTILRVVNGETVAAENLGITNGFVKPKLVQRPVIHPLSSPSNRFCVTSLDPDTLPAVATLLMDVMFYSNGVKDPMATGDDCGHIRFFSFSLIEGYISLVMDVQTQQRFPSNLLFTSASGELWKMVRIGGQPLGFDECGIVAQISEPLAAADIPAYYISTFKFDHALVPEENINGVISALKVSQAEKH
Sequence of UniProt Q01459 (Q01459 whole entry, looked up): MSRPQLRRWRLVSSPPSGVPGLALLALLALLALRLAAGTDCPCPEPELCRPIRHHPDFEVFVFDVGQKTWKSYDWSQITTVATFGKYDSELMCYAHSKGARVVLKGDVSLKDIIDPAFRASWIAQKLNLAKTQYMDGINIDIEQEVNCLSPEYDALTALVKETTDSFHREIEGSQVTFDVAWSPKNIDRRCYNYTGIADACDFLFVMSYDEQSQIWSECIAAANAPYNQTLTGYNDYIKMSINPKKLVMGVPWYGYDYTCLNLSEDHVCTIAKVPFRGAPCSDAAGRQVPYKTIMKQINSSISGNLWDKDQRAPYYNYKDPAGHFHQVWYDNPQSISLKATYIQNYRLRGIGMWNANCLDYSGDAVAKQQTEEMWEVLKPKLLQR
Sequence of UniProt P08174 (P08174 whole entry, looked up): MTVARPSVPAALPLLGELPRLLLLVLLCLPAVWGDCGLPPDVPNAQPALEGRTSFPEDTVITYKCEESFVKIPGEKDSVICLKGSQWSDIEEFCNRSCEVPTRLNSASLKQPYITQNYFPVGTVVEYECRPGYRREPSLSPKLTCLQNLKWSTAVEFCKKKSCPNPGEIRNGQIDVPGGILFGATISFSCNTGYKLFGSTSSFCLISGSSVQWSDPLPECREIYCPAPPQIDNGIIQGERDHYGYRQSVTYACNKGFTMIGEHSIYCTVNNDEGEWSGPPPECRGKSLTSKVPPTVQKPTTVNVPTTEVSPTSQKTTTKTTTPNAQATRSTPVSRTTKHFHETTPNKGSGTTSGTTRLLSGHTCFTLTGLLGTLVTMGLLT

log2 fold change, active:
CASC3 (UniProt O15234) -0.412
CLUH (UniProt O75153) 0.348

log2 fold change, inactive:
C9orf72 (UniProt Q96LT7) -0.024
CDK13 (UniProt Q14004) -0.036
CTBS (UniProt Q01459) -0.078
CCNB1 (UniProt P14635) -0.044
COMT (UniProt P21964) 0.053
CEPT1 (UniProt Q9Y6K0) 0.146
COPS4 (UniProt Q9BT78) 0.064
COASY isoform 2 (UniProt Q13057) 0.133
CNOT1 (UniProt A5YKK6) -0.034
CETN3 (UniProt O15182) -0.084
CPSF6 isoform 2 (UniProt Q16630) 0.075
CASTOR2 (UniProt A6NHX0) 0.088
CLUH, A0A494C0R8 0.205
CLTB (UniProt P09497) -0.004
CLCN3 isoform 2 (UniProt P51790) 0.09
CDC123 (UniProt O75794) 0.074
CD55 isoform 7 (UniProt P08174) -0.096
CSNK1A1 (UniProt P48729) -0.114
CNTN4 (UniProt Q8IWV2) 0.148
CDC42BPA isoform 6 (UniProt Q5VT25) -0.016
CDK5RAP1 (UniProt Q96SZ6) 0.033
CASP10 isoform 4 (UniProt Q92851) 0.015
CPT2 (UniProt P23786) 0.06
CBX1 (UniProt P83916) 0.043
CD151 (UniProt P48509) 0.07
CS (UniProt O75390) 0.072
CSTF3 (UniProt Q12996) 0.025
CAD (UniProt P27708) 0
CCAR2 isoform 2 (UniProt Q8N163) 0.046
COX5A (UniProt P20674) 0.109
CDK12 (UniProt Q9NYV4) -0.362
CHCHD2 (UniProt Q9Y6H1) -0.017
CALB1 (UniProt P05937) 0.015

compound: C[C@H](C1=CC=C(C=C1)C(=O)NC2=C3C=CNC3=NC=C2)N; assay: as above
How it was run: as §1

log2 fold change, active:
CPSF6 isoform 2 (UniProt Q16630) -0.292
CDC42BPA isoform 6 (UniProt Q5VT25) -0.596

log2 fold change, inactive:
C9orf72 (UniProt Q96LT7) -0.048
CDK13 (UniProt Q14004) 0.095
CTBS (UniProt Q01459) 0.04
CCNB1 (UniProt P14635) -0.024
COMT (UniProt P21964) -0.081
CEPT1 (UniProt Q9Y6K0) 0.042
COPS4 (UniProt Q9BT78) -0.064
COASY isoform 2 (UniProt Q13057) -0.09
CNOT1 (UniProt A5YKK6) 0.033
CETN3 (UniProt O15182) -0.071
CASTOR2 (UniProt A6NHX0) -0.022
CASC3 (UniProt O15234) 0.243
CLUH, A0A494C0R8 0.037
CLTB (UniProt P09497) -0.047
CLCN3 isoform 2 (UniProt P51790) -0.142
CDC123 (UniProt O75794) -0.032
CD55 isoform 7 (UniProt P08174) -0.14
CLUH (UniProt O75153) 0.094
CSNK1A1 (UniProt P48729) -0.073
CNTN4 (UniProt Q8IWV2) -0.099
CDK5RAP1 (UniProt Q96SZ6) 0.031
CASP10 isoform 4 (UniProt Q92851) -0.137
CPT2 (UniProt P23786) -0.01
CBX1 (UniProt P83916) -0.08
CD151 (UniProt P48509) -0.089
CS (UniProt O75390) -0.034
CSTF3 (UniProt Q12996) 0.019
CAD (UniProt P27708) 0.033
CCAR2 isoform 2 (UniProt Q8N163) 0.011
COX5A (UniProt P20674) -0.092
CDK12 (UniProt Q9NYV4) 0.376
CHCHD2 (UniProt Q9Y6H1) -0.075
CALB1 (UniProt P05937) -0.039
